Experiment [1] can be described thus: qHTS assay to identify small molecule antagonists of the thyroid receptor (TR) signaling pathway - cell viability counter screen (AID 743064). Note: nearly all actives have a fitted effect of over 50% in size. The gist of the method: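 Fluorescence from CellTiter-Fluor, added after 23.5 h exposure at 37 °C, reported viability of GH3.TRE-Luc cells co-treated with compound and 1 nM T3. Measured in the same wells as the luciferase TR readout.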
For orientation: In qHTS, concentration-response curves come from the screen itself.

The nature of experiment [2]: qHTS assay to identify small molecule antagonists of the thyroid receptor (TR) signaling pathway (AID 743065). Note: series mostly up to about 70 µM; nearly all actives have a fitted effect of over 55% in size. The gist of the method: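 GH3.TRE-Luc rat pituitary cells carrying two TR response elements driving luciferase were plated for 4 h, given compound plus 1 nM T3 (final), and incubated 23.5 h at 37 C. ONE-Glo luminescence measured reporter inhibition; CellTiter-Fluor fluorescence tracked cytotoxicity.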

The subject of experiment [3] is thyroid hormone receptor (rat, GH3 cells). The experiment can be described thus: qHTS assay to identify small molecule agonists of the thyroid receptor (TR) signaling pathway (AID 743066; calls by dose curve).
The target of experiment [4] is Estrogen receptor (Homo sapiens) (UniProt P03372). The experiment can be described thus: qHTS assay to identify small molecule antagonists of the estrogen receptor alpha (ER-alpha) signaling pathway (AID 743069; active = well fitted curve in the direction sought with a large enough effect in the signal ratio in the repeat runs, not every such curve was filed as active; the % refers to the signal ratio). The gist of the method: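 A 17beta-estradiol challenge was applied right after compound transfer to ER-alpha-UAS-bla HEK293 cells previously kept in charcoal-stripped serum. Plates stood 18 hr at 37C and 5% CO2; fluorescence was read following 2 hr FRET substrate loading at room temperature.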

Experiment [5] in a line: qHTS assay to identify small molecule antagonists of the estrogen receptor alpha (ER-alpha) signaling pathway - cell viability counter screen (AID 743074; calls by dose curve;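 note: HEK293 cells carrying ER-alpha-UAS-bla reporter stimulated with 17beta-estradiol; nearly all actives have a fitted effect of over 45% in size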).
Experiment [6] concerns the target Estrogen receptor (Homo sapiens) (UniProt P03372). The experiment can be described thus: qHTS assay to identify small molecule agonists of the estrogen receptor alpha (ER-alpha) signaling pathway (AID 743075; calls by dose curve;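 note: HEK293 GripTite cells with ER-alpha and UAS-driven beta-lactamase reporter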).
Experiment [7] shares this target. The experiment can be described thus: qHTS assay to identify small molecule agonists of the estrogen receptor alpha (ER-alpha) signaling pathway using the BG1 cell line (AID 743079). Note: nearly all actives have a fitted effect of over 20% in size. Note: potency is the fitted concentration of half-maximal effect.
Experiment [8] in a line: qHTS assay to identify small molecule antagonists of the estrogen receptor alpha (ER-alpha) signaling pathway using the BG1 cell line (AID 743080; calls by dose curve;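 note: BG1 cells stimulated with 17beta-estradiol alongside compound; series mostly up to about 70 µM; nearly all actives have a fitted effect of over 25% in size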). The gist of the method: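 Luminescence from a 4×ERE-luciferase reporter in BG1-Luc-4E2 cells served as read-out. Cells, pre-cultured 5 days in stripped-serum phenol-red-free medium, were exposed to compound with 17beta-estradiol co-stimulation for 21.5 h at 37 C.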

Experiment [9] can be described thus: qHTS assay to identify small molecule antagonists of the estrogen receptor alpha (ER-alpha) signaling pathway using the BG1 cell line - cell viability counter screen (AID 743081).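 Note: compound given together with 17beta-estradiol as the ER stimulus; series mostly up to about 70 µM; nearly all actives have a fitted effect of over 45% in size.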
For experiment [10], the target named is Aromatase (Homo sapiens) (UniProt P11511). The experiment can be described thus: qHTS assay to identify aromatase inhibitors (AID 743083). Note: series mostly up to about 70 µM; nearly all actives have a fitted effect of over 55% in size.

Several values for one entry are separate records, joined by “and”; a condition that tells them apart may be missing. Identical values can stand only once. Records with an inconclusive call do not appear. Values without a mark were called inactive. Activity calls are given as the source filed them. Unless noted, calls come from the whole dose curve; as a rule, active = well fitted curve in the direction sought with a large enough effect in the repeat runs; inconclusive = weak or mixed curves; inactive = no such curve, though single readings can be large; an effect the other way counts as inactive or inconclusive.
% is set by controls: 0 for no effect and ±100 for the full control effect.

Chain of Aromatase (Homo sapiens) (P11511 whole entry, looked up): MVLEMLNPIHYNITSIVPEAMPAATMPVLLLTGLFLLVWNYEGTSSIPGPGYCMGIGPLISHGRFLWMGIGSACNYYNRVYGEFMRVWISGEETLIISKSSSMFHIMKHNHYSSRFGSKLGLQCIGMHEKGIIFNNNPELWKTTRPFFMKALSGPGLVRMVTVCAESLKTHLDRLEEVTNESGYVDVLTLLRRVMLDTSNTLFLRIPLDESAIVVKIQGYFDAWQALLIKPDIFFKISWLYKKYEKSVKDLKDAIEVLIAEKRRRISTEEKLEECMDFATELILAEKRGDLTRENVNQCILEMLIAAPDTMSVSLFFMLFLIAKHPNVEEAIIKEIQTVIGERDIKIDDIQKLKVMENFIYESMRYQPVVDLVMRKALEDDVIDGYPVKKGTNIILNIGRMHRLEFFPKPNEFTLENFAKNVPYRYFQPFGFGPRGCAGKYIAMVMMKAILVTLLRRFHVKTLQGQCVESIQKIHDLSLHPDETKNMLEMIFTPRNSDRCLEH
Chain of Estrogen receptor (Homo sapiens) (P03372 whole entry, looked up): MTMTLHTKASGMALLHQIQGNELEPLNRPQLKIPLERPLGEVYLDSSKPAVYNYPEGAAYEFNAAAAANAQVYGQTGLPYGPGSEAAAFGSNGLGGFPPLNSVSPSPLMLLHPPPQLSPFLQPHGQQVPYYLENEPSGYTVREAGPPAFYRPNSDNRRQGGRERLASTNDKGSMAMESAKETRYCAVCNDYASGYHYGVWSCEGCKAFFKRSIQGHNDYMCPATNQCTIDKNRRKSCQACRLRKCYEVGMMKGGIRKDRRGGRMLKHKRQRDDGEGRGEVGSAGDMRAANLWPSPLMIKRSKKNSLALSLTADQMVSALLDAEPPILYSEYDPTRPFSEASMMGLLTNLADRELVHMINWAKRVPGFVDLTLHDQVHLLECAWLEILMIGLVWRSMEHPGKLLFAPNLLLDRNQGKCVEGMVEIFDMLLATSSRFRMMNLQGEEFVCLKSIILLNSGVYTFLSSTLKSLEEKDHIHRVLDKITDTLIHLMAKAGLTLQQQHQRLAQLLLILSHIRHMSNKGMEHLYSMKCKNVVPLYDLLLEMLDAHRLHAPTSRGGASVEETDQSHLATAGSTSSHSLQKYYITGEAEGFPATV

For `Cc1c(N=C=O)cccc1N=C=O`, the Potency entry in experiment [1], in experiment [2], in [4], in experiment [6], in experiment [7] and in experiment [8] was “inactive” each time. The Potency result in experiment [9] and in experiment [10] was “inactive” in each case. For the same compound, the compound was classed as inactive in [3] and in [5].
In the case of `CC(=O)c1ccc(Cl)c(Cl)c1Cl`, the Potency result in [1], in [2], in experiment [4], in experiment [6], in [7] and in experiment [9] was “inactive” each time. Moreover, the Potency result in [10] was “inactive”. In addition, the compound was called inactive in experiment [3] and in [5].
In the case of `CC(=O)Nc1cccc(N)c1`, the Potency result in experiment [1], in [2], in experiment [4], in experiment [6], in experiment [7] and in experiment [8] was “inactive” in each case. The Potency entry in [9] and in experiment [10] was “inactive” throughout. The result in [3] and in experiment [5] was inactive.
`O=[N+]([O-])c1cccc(I)c1`: the Potency result in experiment [1], in [2], in experiment [4], in experiment [6], in experiment [7] and in [8] was “inactive” each time. The Potency result in experiment [9] and in experiment [10] was “inactive” throughout. For the same compound, the call in experiment [3] and in experiment [5] was inactive.
`CCC[Si](OC)(OC)OC`: the Potency result in experiment [1], in [2], in [4], in experiment [6], in [7] and in experiment [8] was “inactive” throughout. Also, the Potency result in experiment [9] and in experiment [10] was “inactive” each time. Moreover, the compound was called inactive in [3] and in experiment [5].
On to `CC(C)NC(=O)c1ccccc1N`, for which the Potency result in experiment [1], in experiment [2], in experiment [4], in [6], in experiment [7] and in experiment [9] was “inactive” throughout. Besides, in experiment [10], the Potency entry is “inactive”. Moreover, the compound was classed as inactive in [3] and in [5].
With `O=C1OC(=O)C2CC=CCC12` (stereo unspecified), the Potency result in [1], in experiment [2], in experiment [4], in experiment [6], in experiment [7] and in experiment [8] was “inactive” in each case. In addition, the Potency entry in experiment [9] and in [10] was “inactive” in each case. The result in [3] and in experiment [5] was inactive.
`O=c1[nH][nH]c2ccccc12`: the Potency result in experiment [1], in experiment [2], in [4], in [6], in [7] and in experiment [9] was “inactive” throughout. In addition, in [10], the Potency entry was “inactive”. Further, the call in experiment [3] and in experiment [5] was inactive.
On to `O=C(Cl)c1cc(Cl)cc(Cl)c1`, for which the Potency entry in [1], in experiment [2], in experiment [4], in experiment [6], in experiment [7] and in experiment [8] was “inactive” in each case. Moreover, the Potency entry in experiment [9] and in experiment [10] was “inactive” each time. In addition, the call in [3] and in experiment [5] was inactive.
Take `CC(C)Oc1ccccc1O`: the Potency entry in [1], in [2], in experiment [4], in [6], in [7] and in experiment [8] was “inactive” in each case. Further, the Potency result in experiment [9] and in experiment [10] was “inactive” in each case. For the same compound, the result in [3] and in experiment [5] was inactive.
Turning to `COc1ccc(C(=O)c2ccc(C)cc2)c(O)c1`, the Potency entry in experiment [1], in experiment [2], in [4], in experiment [6], in [9] and in [10] was “inactive” each time. In addition, the call in experiment [3] and in experiment [5] was inactive. For the same compound, the Potency in experiment [7] was 13.3 µM (active) and 12.3 µM (active).
Consider `C1CCN(CN2CCCCC2)CC1`, for which the Potency result in experiment [1], in [2], in experiment [4], in experiment [6], in experiment [7] and in [8] was “inactive” in each case. In addition, the Potency result in [9] and in experiment [10] was “inactive” throughout. The compound was called inactive in [3] and in experiment [5].
`CC(=O)c1cccnc1`: the Potency result in [1], in experiment [2], in [4], in experiment [6], in experiment [7] and in [8] was “inactive” in each case. For the same compound, the Potency entry in [9] and in [10] was “inactive” in each case. The call in [3] and in [5] was inactive.
For `C=CC(=O)OCCCCCCCCCC`, the Potency entry in experiment [1], in [2], in experiment [4], in experiment [6], in [7] and in experiment [8] was “inactive” each time. The Potency entry in experiment [9] and in experiment [10] was “inactive” in each case. The result in experiment [3] and in experiment [5] was inactive.
`CCC1=C(C)CN(C(=O)NCCc2ccc(S(=O)(=O)NC(=O)NC3CCC(C)CC3)cc2)C1=O` (stereo unspecified): the Potency result in experiment [1], in experiment [2], in [4], in experiment [6], in [7] and in experiment [8] was “inactive” each time. Further, the Potency entry in [9] and in experiment [10] was “inactive” in each case. The compound was classed as inactive in experiment [3] and in experiment [5].
Consider `CC(C)(C)N`, for which the Potency entry in [1], in experiment [2], in [4], in experiment [6], in experiment [7] and in experiment [8] was “inactive” in each case. Besides, the Potency entry in [9] and in [10] was “inactive” each time. Also, the call in experiment [3] and in [5] was inactive.
Regarding `O=Cc1ccc([N+](=O)[O-])cc1`, the Potency entry in experiment [1], in [2], in [4], in experiment [6], in [8] and in experiment [9] was “inactive” in each case. Further, the Potency entry in experiment [10] was “inactive”. For the same compound, the result in experiment [3] and in experiment [5] was inactive. For the same compound, the Potency in experiment [7] is 30.8 µM (active).
For `CC(C)(C(=O)O)c1ccc(C(O)CCCN2CCC(C(O)(c3ccccc3)c3ccccc3)CC2)cc1` (stereo unspecified), the Potency result in experiment [1], in experiment [2], in experiment [4], in experiment [6], in experiment [7] and in experiment [8] was “inactive” each time. Besides, the result in [3] and in experiment [5] was inactive.
In the case of `COC=O`, the activity change, negative = cytotoxic in [1] is 17.8% [at 8.44 µM]. For the same compound, the activity, negative = inhibition is 9.66% [at 8.44 µM] in [2], 29% [at 6.71 µM] in experiment [4] and 2.56% [at 8.47 µM] in [10]. The activation was 0.249% [at 8.08 µM] in experiment [3], 2.27% [at 6.71 µM] in experiment [6] and 11.2% [at 8.47 µM] in experiment [7]. In addition, in experiment [5], the activity, negative = cytotoxicity was 7.46% [at 6.72 µM]. The activity change, negative = inhibition in experiment [8] is 1.93% [at 8.47 µM]. In addition, the activity change, negative = cytotoxicity in experiment [9] is 4.5% [at 8.47 µM].
For `NC(=O)c1ccccc1`, the Potency entry in [1], in [2], in experiment [4], in experiment [6], in experiment [7] and in experiment [8] was “inactive” each time. Moreover, the Potency result in [9] and in [10] was “inactive” in each case. Further, the call in experiment [3] and in experiment [5] was inactive.
`CC(C)CCCCCOC(=O)CS`: the Potency entry in experiment [1], in experiment [2], in experiment [4], in experiment [6], in [7] and in experiment [9] was “inactive” in each case. The compound was called inactive in experiment [3] and in experiment [5].
For `CC(COc1ccccc1)NC(C)C(O)c1ccc(O)cc1` (stereo unspecified), the Potency result in experiment [1], in experiment [2], in experiment [4], in experiment [6], in experiment [7] and in experiment [9] was “inactive” in each case. For the same compound, the Potency result in experiment [10] was “inactive”. Besides, the call in experiment [3] and in experiment [5] was inactive.
In the case of `SCCOCCOCCS`, the Potency result in [1], in [2], in experiment [4], in experiment [6], in experiment [7] and in experiment [8] was “inactive” throughout. Moreover, the Potency result in experiment [9] and in experiment [10] was “inactive” each time. The call in [3] and in experiment [5] was inactive.
Consider `CCCCCCCCCCCCN1CCOCC1`, for which the Potency entry in [1], in experiment [2], in [4], in experiment [6], in experiment [7] and in experiment [8] was “inactive” each time. Moreover, the Potency entry in experiment [9] and in experiment [10] was “inactive” in each case. Besides, the call in [3] and in experiment [5] was inactive.
